PKA-R2B activ – PKA-R2B complex activation. PKA-R2B holoenzyme dissociation, Cy5-IP20 fluorescence polarization; R2B truncated from residue 108, S112A mutant; 0% DMSO only, 100% 113 µM cGMP. activation, % at 11.4 µM. 340,000 tested, 0.079% active. AID 504700;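 active = activation above a cutoff set at the mean over all compounds plus 3 SD, cut at about 18% in these data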;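 also: higher means more holoenzyme dissociation and a rise in polarization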
Target sequence (P31323 whole entry, looked up, other chains not shown, the tested form may be a part): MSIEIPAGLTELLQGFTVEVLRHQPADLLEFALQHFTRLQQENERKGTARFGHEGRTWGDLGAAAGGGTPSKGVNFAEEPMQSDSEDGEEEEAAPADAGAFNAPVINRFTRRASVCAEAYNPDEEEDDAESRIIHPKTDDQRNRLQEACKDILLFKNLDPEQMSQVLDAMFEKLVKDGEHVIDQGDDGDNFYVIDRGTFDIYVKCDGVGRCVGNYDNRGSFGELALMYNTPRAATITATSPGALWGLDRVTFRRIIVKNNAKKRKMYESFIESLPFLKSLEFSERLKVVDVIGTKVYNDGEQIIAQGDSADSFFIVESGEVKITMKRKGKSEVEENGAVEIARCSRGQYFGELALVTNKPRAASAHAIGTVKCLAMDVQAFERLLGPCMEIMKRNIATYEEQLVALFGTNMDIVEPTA
PKA-R1A activ – activates the PKA-R1A holoenzyme complex; 340,000 tested, 0.083% active; activation, % at 11.4 µM; PKA-R1A dissociation, Cy5-IP20 fluorescence polarization; scaled: DMSO 0%, 113 µM cGMP 100%; P00514+P68181;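 active = percent activation above the mean of all tested compounds plus 3 SD, cut at about 19% in these data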;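 also: higher means more PKAc released from R1A so a rise in polarization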
Rev-erbA mod – modulates human Rev-erb alpha binding to DNA. Rev-erbα–FITC-DNA binding, fluorescence polarization, 90 min. P20393. AID 1259318. activity, % at 10 µM. 370,000 tested, 0.79% active;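 active = activity above about 14%, limit read from the data; passing the limit was not always enough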;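 also: 0% = DMSO wells with 35 nM protein and 100% = DMSO wells with 750 nM protein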
PG9 binder – PG9 antibody binding by small molecule; TR-FRET gp120-PG9 antibody binding; inhibition, % at 6.7 µM; 360,000 tested, 0.43% active; AID 624416; in the data active = inhibition above about 8.5%
PG9 bind confirm – PG9 antibody binding, confirmed | shares compounds with PG9 binder | TR-FRET PG9 antibody binding, biochemical | inhibition, % at 6.7 µM | 1,500 tested, 90% active; in the data active = inhibition above about 9%
PGV04 Ab binding – PGV04 control antibody binding, counter-screen; shares compounds with PG9 binder; TR-FRET PGV04 antibody-gp120 binding, biochemical; inhibition, % at 6.7 µM; 1,500 tested, 95% active; in the data active = inhibition above about 9.5%
* marks the source's active call; other numbers are inactive results; . = no result given. The list is not random: actives were taken first. Their share in the collection is about 1.2%.

SMILES | PKA-R2B activ | PKA-R1A activ | Rev-erbA mod | PG9 binder | PG9 bind confirm | PGV04 Ab binding
CCCCCCCCN1C(=O)[C@@H](CC(=O)NCC23CC4CC(CC(C4)C2)C3)C[C@@]2(C(=O)OC)C1=C[C@H](C(C)C)O[C@@H]2C1CC1 | . | . | 1 | . | . | .
COc1cccc(C2/C(=C(\O)c3ccc4c(c3)OCCO4)C(=O)C(=O)N2CCCn2ccnc2)c1 (stereo not given) | 2 | -6 | -7 | 12* | 20* | 23*
Cc1ccc(Sc2c(O)c3ccccc3n(C)c2=O)cc1 | -1 | 1 | 2 | 14* | 17* | 24*
C/C=C\C1=C(C(=O)O)N2C(=O)C(NC(=O)C(N)c3ccc(O)cc3)C2SC1 (stereo not given) | . | . | 1 | . | . | .
C[C@H](CCC(=O)O)[C@H]1CCC2C3C(CC[C@@]21C)[C@@]1(C)CC[C@@H](O)C[C@H]1C[C@H]3O (stereo not given in full) | . | . | -2 | . | . | .
Cc1ccc(NC(=O)CSc2nc3c(cc2C#N)C(=O)CCC3)cc1S(=O)(=O)N(C)C | -6 | -6 | -3 | 13* | 12* | 14*
COc1ccc(Cn2nnnc2C(c2cc3cccc(C)c3[nH]c2=O)N2CCOCC2)cc1 (stereo not given) | 0 | 0 | -4 | 17* | 16* | 24*
C=CCn1c(=O)[nH]c2nc3cc(N=CN(C)C)c(C)cc3nc2c1=O | -3 | -17 | 12 | -4 | . | .
CCN(CC)c1c2c(nc3ncnn13)CCCC2 | . | . | -6 | . | . | .
COc1ccc(Nc2nc(C)nc3c2oc2ccccc23)c(OC)c1 | -8 | 0 | 7 | 13* | 15* | 22*
CCOC(=O)CCc1c(C)c(C#N)c2nc3ccccc3n2c1-n1cnc2ccccc21 | -12 | -20 | 19 | 17* | 22* | 27*
Cc1cc(N2C(=O)C(O)=C(C(=O)c3ccc(C)o3)C2c2cccs2)no1 (stereo not given) | -1 | -6 | 2 | 9.6* | 17* | 25*
CC(=O)CC[C@@H]1CC[C@]2(CCCN(C(=O)c3ccco3)C2)O1 | . | . | -6 | . | . | .
COCCNC(=O)c1c[nH]c2ccc(S(=O)(=O)Nc3ccccc3F)cc2c1=O | 13 | -5 | -1 | 9.6* | 22* | 23*
C[C@H]1CCC[C@@H](O)CC(=O)c2c(O)cc(O)cc2CC(=O)O1 | . | . | -7 | . | . | .
CCOc1ccc(-c2nc(CCl)cs2)cc1 | 3 | -2 | -4 | -1 | . | .
COc1cc(C(=O)Nc2nc3ccc(C)cc3s2)ccc1OCc1c(C)noc1C | 7 | 2 | 14 | 12* | 21* | 26*
CC1(C)O[C@@H]2CC3C4C[C@H](F)C5=CC(=O)C=C[C@]5(C)[C@@]4(F)[C@@H](O)C[C@]3(C)[C@]2(C(=O)CO)O1 (stereo not given in full) | . | . | -1 | . | . | .
CCn1c(SCc2nc3ccccc3nc2C)nnc1-c1cccs1 | 2 | -4 | 5 | -2 | . | .
COC(=O)[C@]12C=CCN1[C@@H](c1ccc(Cl)cc1)c1c(c3ccccc3n1S(=O)(=O)c1ccc(C)cc1)C2 | . | . | -2 | . | . | .
N#Cc1c(-c2ccccc2)c(C#N)c2nc3ccccc3n2c1N | -7 | -12 | 1 | 8.8* | 18* | 24*
CCOC(=O)c1ccccc1NC(=O)/C=C/c1cc(OC)c(OC)c(OC)c1 | -6 | -6 | 1 | 22* | 19* | 24*
O=C(C1=C(O)C(=O)N(CCCN2CCOCC2)C1c1ccccn1)c1cc2ccccc2o1 (stereo not given) | -2 | 1 | -2 | 15* | 19* | 25*
O=C(NCc1ccc(C(=O)N2CCCN(Cc3ccccc3)CC2)cc1)c1cccc(Br)c1 | . | . | 7 | . | . | .
CCCSc1nnc(-c2ccco2)n1C | . | . | -6 | . | . | .
Cc1ccccc1NC(=O)c1sc2nc3c(c(-c4ccco4)c2c1N)CCCC3 | -10 | 2 | 4 | 71* | 62* | 71*
COc1ccc(-n2nnnc2SCC(=O)c2cccc(OC)c2)cc1 | -10 | -8 | 9 | -1 | . | .
COc1cccc(C2/C(=C(/O)c3ccc4c(c3)CC(C)O4)C(=O)C(=O)N2CCCn2ccnc2)c1 (stereo not given) | -9 | -21 | -2 | 3 | . | .
COC(=O)c1sc(NC(=O)COc2ccccc2C)nc1C | -7 | -1 | 10 | 11* | 20* | 28*
